Results taken from PubChem BioAssay AID1159580 (chemical genetic matrix, 2015).
Among all 5,500 compounds or so, about 2,000 (36%) were called active. Inconclusive results (about 18%) are left out. Rule as the data show it: active = normalized growth mostly below about 0.91 (no sharp cut-off); inconclusive = no clear call, values can overlap the other calls; inactive = mostly above about 0.92. Some of the results follow.

Assay: chemical genetic growth profiling, strain panel (AID 1159580);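 also: tested at 20 µM; growth read once vehicle control cultures reached saturation at 30 °C; 1 = growth at the plate median or of vehicle wells; lower values mean less growth of the strain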
Settings: growth OD

Measured: normalized growth

COc1ccc2c3c1OC1C(O)CC=C4C(C2)N(C)CCC431 (stereo unspecified)
inactive: S. cerevisiae deletion strains, locus YAL013W, strain DEP1, hits give low values 0.994 | S. cerevisiae deletion strains, locus YBR021W, strain FUR4, hits give low values 1.01 | S. cerevisiae deletion strains, locus YBR229C, strain ROT2, hits give low values 1.01 | S. cerevisiae deletion strains, locus YCL029C, strain bik1, hits give low values 1.03 | S. cerevisiae deletion strains, locus YDL035C, strain GPR1, hits give low values 1.01 | S. cerevisiae deletion strains, locus YDL074C, strain BRE1, hits give low values 1.04 | S. cerevisiae deletion strains, locus YDL101C, strain DUN1, hits give low values 1.03 | S. cerevisiae deletion strains, locus YDL134C, strain PPH21, hits give low values 1.01 | S. cerevisiae deletion strains, locus YDL185W, strain tfp1, hits give low values 1.02 | S. cerevisiae deletion strains, locus YDL192W, strain arf1, hits give low values 1.02 | S. cerevisiae deletion strains, locus YDR101C, strain arx1, hits give low values 1 | S. cerevisiae deletion strains, locus YDR150W, strain NUM1, hits give low values 1.02 | S. cerevisiae deletion strains, locus YDR162C, strain NBP2, hits give low values 1.01 | S. cerevisiae deletion strains, locus YDR318W, strain mcm21, hits give low values 1.02 | S. cerevisiae deletion strains, locus YDR388W, hits give low values 1 | S. cerevisiae deletion strains, locus YDR502C, strain sam2, hits give low values 1.01 | S. cerevisiae deletion strains, locus YEL061C, strain CIN8, hits give low values 1.01 | S. cerevisiae deletion strains, locus YER110C, hits give low values 1.02 | S. cerevisiae deletion strains, locus YER155C, strain BEM2, hits give low values 0.996 | S. cerevisiae deletion strains, locus YER167W, strain BCK2, hits give low values 1.03 | S. cerevisiae deletion strains, locus YGL078C, strain dbp3, hits give low values 1.01 | S. cerevisiae deletion strains, locus YGL086W, strain mad1, hits give low values 1.02 | S. cerevisiae deletion strains, locus YGL248W, strain PDE1, hits give low values 1.02 | S. cerevisiae deletion strains, locus YGR078C, strain PAC10, hits give low values 1.03 | S. cerevisiae deletion strains, locus YGR135W, strain pre9, hits give low values 1.01 | S. cerevisiae deletion strains, locus YGR229C, strain SMI1, hits give low values 0.993 | S. cerevisiae deletion strains, locus YGR252W, strain gcn5, hits give low values 1.02 | S. cerevisiae deletion strains, locus YHR030C, strain SLT2, hits give low values 1.01 | S. cerevisiae deletion strains, locus YHR079C, strain IRE1 (second series), hits give low values 1.02 | S. cerevisiae deletion strains, locus YHR094C, strain hxt1, hits give low values 1.01 | S. cerevisiae deletion strains, locus YHR129C, strain ARP1, hits give low values 1.01 | S. cerevisiae deletion strains, locus YHR200W, strain rpn10, hits give low values 1.01 | S. cerevisiae deletion strains, locus YIL066C, strain RNR3, hits give low values 1.01 | S. cerevisiae deletion strains, locus YIL073C, strain SPO22, hits give low values 1.1 | S. cerevisiae deletion strains, locus YIL125W, strain kgd1, hits give low values 1.01 | S. cerevisiae deletion strains, locus YIR030C, strain dcg1, hits give low values 1.02 | S. cerevisiae deletion strains, locus YJL095W, strain BCK1, hits give low values 1.03 | S. cerevisiae deletion strains, locus YJL134W, strain LCB3, hits give low values 1.01 | S. cerevisiae deletion strains, locus YJL168C, strain set2, hits give low values 1.02 | S. cerevisiae deletion strains, locus YJL187C, strain SWE1 (second series), hits give low values 1.02 | S. cerevisiae deletion strains, locus YJR043C, strain POL32, hits give low values 1.03 | S. cerevisiae deletion strains, locus YJR075W, strain HOC1, hits give low values 1.02 | S. cerevisiae deletion strains, locus YKL009W, strain mrt4, hits give low values 1.03 | S. cerevisiae deletion strains, locus YKL068W, hits give low values 1.01 | S. cerevisiae deletion strains, locus YKL085W, strain MDH1 (second series), hits give low values 1.01 | S. cerevisiae deletion strains, locus YKL085W, strain MDH1, hits give low values 1.01 | S. cerevisiae deletion strains, locus YKL190W, strain CNB1, hits give low values 1.01 | S. cerevisiae deletion strains, locus YKR001C, strain vps1, hits give low values 1.03 | S. cerevisiae deletion strains, locus YLR039C, strain RIC1, hits give low values 1.04 | S. cerevisiae deletion strains, locus YLR058C, strain SHM2, hits give low values 1.02 | S. cerevisiae deletion strains, locus YLR102C, strain apc9, hits give low values 1.01 | S. cerevisiae deletion strains, locus YLR262C, strain YPT6, hits give low values 1.05 | S. cerevisiae deletion strains, locus YLR268W, strain sec22, hits give low values 1.02 | S. cerevisiae deletion strains, locus YLR330W, strain CHS5, hits give low values 1.01 | S. cerevisiae deletion strains, locus YLR342W, strain FKS1 (second series), hits give low values 1.02 | S. cerevisiae deletion strains, locus YLR371W, strain rom2, hits give low values 1.01 | S. cerevisiae deletion strains, locus YLR418C, strain cdc73, hits give low values 1.02 | S. cerevisiae deletion strains, locus YML016C, strain PPZ1, hits give low values 1.02 | S. cerevisiae deletion strains, locus YML032C, strain rad52, hits give low values 1.02 | S. cerevisiae deletion strains, locus YML124C, strain tub3, hits give low values 1.02 | S. cerevisiae deletion strains, locus YMR078C, strain ctf18, hits give low values 1.03 | S. cerevisiae deletion strains, locus YMR223W, strain ubp8, hits give low values 1.03 | S. cerevisiae deletion strains, locus YMR263W, strain SAP30, hits give low values 1.02 | S. cerevisiae deletion strains, locus YMR307W, strain GAS1, hits give low values 0.962 | S. cerevisiae deletion strains, locus YNL067W, strain RPL9B, hits give low values 1.03 | S. cerevisiae deletion strains, locus YNL128W, strain TEP1, hits give low values 1.02 | S. cerevisiae deletion strains, locus YNL153C, strain GIM3, hits give low values 1.02 | S. cerevisiae deletion strains, locus YNL233W, strain BNI4, hits give low values 1.02 | S. cerevisiae deletion strains, locus YNL250W, strain rad50, hits give low values 1.03 | S. cerevisiae deletion strains, locus YNL271C, strain bni1, hits give low values 1.01 | S. cerevisiae deletion strains, locus YNL298W, strain CLA4, hits give low values 1.03 | S. cerevisiae deletion strains, locus YNL307C, strain MCK1, hits give low values 1.02 | S. cerevisiae deletion strains, locus YNL322C, strain KRE1, hits give low values 1.01 | S. cerevisiae deletion strains, locus YNR052C, strain pop2, hits give low values 1.02 | S. cerevisiae deletion strains, locus YOL006C, strain TOP1, hits give low values 1.1 | S. cerevisiae deletion strains, locus YOL012C, strain htz1 0.859 | S. cerevisiae deletion strains, locus YOL147C, strain pex11, hits give low values 1 | S. cerevisiae deletion strains, locus YOR061W, strain CKA2, hits give low values 1.02 | S. cerevisiae deletion strains, locus YOR069W, strain VPS5, hits give low values 1.01 | S. cerevisiae deletion strains, locus YOR136W, strain idh2, hits give low values 1.02 | S. cerevisiae deletion strains, locus YOR144C, strain elg1, hits give low values 1.02 | S. cerevisiae deletion strains, locus YOR184W, strain ser1, hits give low values 1.03 | S. cerevisiae deletion strains, locus YOR316C, strain cot1, hits give low values 1.02 | S. cerevisiae deletion strains, locus YPL055C, strain LGE1, hits give low values 1.03 | S. cerevisiae deletion strains, locus YPL241C, strain CIN2, hits give low values 1.01 | S. cerevisiae deletion strains, locus YPR119W, strain clb2, hits give low values 1 | S. cerevisiae deletion strains, locus YPR141C, strain kar3, hits give low values 1.01 | S. cerevisiae deletion strains, locus YPR163C, strain tif3, hits give low values 1.02 | S. cerevisiae deletion strains, locus YPR167C, strain met16, hits give low values 1.02 | S. cerevisiae deletion strains, strain wtn01, hits give low values 1.01 | S. cerevisiae strains, strain wild type, hits give low values 1
